Measured values reported in PubChem BioAssay AID1159580 (chemical genetic matrix, 2015).
Screen size: about 5,500 compounds; about 2,000 (36%) were called active. Roughly 18% stayed inconclusive and do not appear here. Rule as the data show it: active = normalized growth mostly below about 0.91 (no sharp cut-off); inconclusive = no clear call, values can overlap the other calls; inactive = mostly above about 0.92. The list shows a part of the results.

Experiment: chemical genetic growth profiling, strain panel (AID 1159580);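 also: tested at 20 µM; growth read once vehicle control cultures reached saturation at 30 °C; 1 = growth at the plate median or of vehicle wells; lower values mean less growth of the strain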
Conditions: growth OD

Measured: normalized growth

CNC(C)(C)Cc1ccccc1
inactive: S. cerevisiae deletion strains, locus YJR043C, strain POL32, stronger effect = lower value 0.977 | S. cerevisiae deletion strains, locus YJR066W, strain TOR1, stronger effect = lower value 1.01 | S. cerevisiae deletion strains, locus YKL009W, strain mrt4, stronger effect = lower value 0.988 | S. cerevisiae deletion strains, locus YKL068W, stronger effect = lower value 1 | S. cerevisiae deletion strains, locus YKL085W, strain MDH1 (second series), stronger effect = lower value 1.01 | S. cerevisiae deletion strains, locus YKL085W, strain MDH1, stronger effect = lower value 1.01 | S. cerevisiae deletion strains, locus YKL160W, strain elf1, stronger effect = lower value 1.01 | S. cerevisiae deletion strains, locus YKL190W, strain CNB1, stronger effect = lower value 1.01 | S. cerevisiae deletion strains, locus YKR001C, strain vps1, stronger effect = lower value 0.991 | S. cerevisiae deletion strains, locus YKR026C, strain gcn3, stronger effect = lower value 1.02 | S. cerevisiae deletion strains, locus YKR091W, strain srl3, stronger effect = lower value 1 | S. cerevisiae deletion strains, locus YLL001W, strain dnm1, stronger effect = lower value 1.01 | S. cerevisiae deletion strains, locus YLL026W, stronger effect = lower value 1.02 | S. cerevisiae deletion strains, locus YLL041C, strain sdh2, stronger effect = lower value 1.02 | S. cerevisiae deletion strains, locus YLR027C, strain aat2, stronger effect = lower value 1.02 | S. cerevisiae deletion strains, locus YLR039C, strain RIC1, stronger effect = lower value 1.04 | S. cerevisiae deletion strains, locus YLR058C, strain SHM2, stronger effect = lower value 1.01 | S. cerevisiae deletion strains, locus YLR102C, strain apc9, stronger effect = lower value 1.01 | S. cerevisiae deletion strains, locus YLR113W, strain HOG1, stronger effect = lower value 1.06 | S. cerevisiae deletion strains, locus YLR221C, strain rsa3, stronger effect = lower value 1.02 | S. cerevisiae deletion strains, locus YLR258W, strain gsy2, stronger effect = lower value 1.02 | S. cerevisiae deletion strains, locus YLR262C, strain YPT6 (second series), stronger effect = lower value 1 | S. cerevisiae deletion strains, locus YLR262C, strain YPT6, stronger effect = lower value 1.02 | S. cerevisiae deletion strains, locus YLR268W, strain sec22, stronger effect = lower value 1 | S. cerevisiae deletion strains, locus YLR320W, strain mms22, stronger effect = lower value 1.04 | S. cerevisiae deletion strains, locus YLR330W, strain CHS5, stronger effect = lower value 1.01 | S. cerevisiae deletion strains, locus YLR342W, strain FKS1 (second series), stronger effect = lower value 1.08 | S. cerevisiae deletion strains, locus YLR342W, strain FKS1, stronger effect = lower value 1.02 | S. cerevisiae deletion strains, locus YLR357W, strain rsc2, stronger effect = lower value 0.988 | S. cerevisiae deletion strains, locus YLR370C, strain arc18, stronger effect = lower value 1.01 | S. cerevisiae deletion strains, locus YLR371W, strain rom2, stronger effect = lower value 1.01 | S. cerevisiae deletion strains, locus YLR384C, strain iki3, stronger effect = lower value 1.01 | S. cerevisiae deletion strains, locus YLR418C, strain cdc73, stronger effect = lower value 1.01 | S. cerevisiae deletion strains, locus YML016C, strain PPZ1, stronger effect = lower value 1.01 | S. cerevisiae deletion strains, locus YML032C, strain rad52, stronger effect = lower value 0.985 | S. cerevisiae deletion strains, locus YML120C, strain ndi1, stronger effect = lower value 1.02 | S. cerevisiae deletion strains, locus YML124C, strain tub3, stronger effect = lower value 1.01 | S. cerevisiae deletion strains, locus YMR058W, strain fet3, stronger effect = lower value 1 | S. cerevisiae deletion strains, locus YMR078C, strain ctf18, stronger effect = lower value 0.999 | S. cerevisiae deletion strains, locus YMR125W, strain sto1, stronger effect = lower value 1.02 | S. cerevisiae deletion strains, locus YMR129W, stronger effect = lower value 1.01 | S. cerevisiae deletion strains, locus YMR205C, strain PFK2, stronger effect = lower value 1.03 | S. cerevisiae deletion strains, locus YMR223W, strain ubp8, stronger effect = lower value 1.02 | S. cerevisiae deletion strains, locus YMR231W, strain pep5, stronger effect = lower value 1.02 | S. cerevisiae deletion strains, locus YMR307W, strain GAS1, stronger effect = lower value 1.02 | S. cerevisiae deletion strains, locus YNL067W, strain RPL9B, stronger effect = lower value 0.988 | S. cerevisiae deletion strains, locus YNL071W, strain lat1, stronger effect = lower value 1.01 | S. cerevisiae deletion strains, locus YNL128W, strain TEP1, stronger effect = lower value 1.03 | S. cerevisiae deletion strains, locus YNL183C, strain NPR1, stronger effect = lower value 1 | S. cerevisiae deletion strains, locus YNL209W, strain ssb2, stronger effect = lower value 1.02 | S. cerevisiae deletion strains, locus YNL233W, strain BNI4, stronger effect = lower value 0.995 | S. cerevisiae deletion strains, locus YNL248C, strain rpa49, stronger effect = lower value 1.01 | S. cerevisiae deletion strains, locus YNL250W, strain rad50, stronger effect = lower value 1.02 | S. cerevisiae deletion strains, locus YNL271C, strain bni1, stronger effect = lower value 0.997 | S. cerevisiae deletion strains, locus YNL298W, strain CLA4, stronger effect = lower value 1 | S. cerevisiae deletion strains, locus YNL307C, strain MCK1, stronger effect = lower value 1.01 | S. cerevisiae deletion strains, locus YNL322C, strain KRE1 (second series), stronger effect = lower value 1.02 | S. cerevisiae deletion strains, locus YNL322C, strain KRE1, stronger effect = lower value 1 | S. cerevisiae deletion strains, locus YNR049C, strain mso1, stronger effect = lower value 1.01 | S. cerevisiae deletion strains, locus YNR052C, strain pop2, stronger effect = lower value 1 | S. cerevisiae deletion strains, locus YOL006C, strain TOP1, stronger effect = lower value 0.958 | S. cerevisiae deletion strains, locus YOL012C, strain htz1 1.02 | S. cerevisiae deletion strains, locus YOL147C, strain pex11, stronger effect = lower value 1.01 | S. cerevisiae deletion strains, locus YOR001W, strain rrp6, stronger effect = lower value 1.03 | S. cerevisiae deletion strains, locus YOR061W, strain CKA2, stronger effect = lower value 1.01 | S. cerevisiae deletion strains, locus YOR069W, strain VPS5, stronger effect = lower value 1.01 | S. cerevisiae deletion strains, locus YOR070C, strain gyp1, stronger effect = lower value 1.01 | S. cerevisiae deletion strains, locus YOR080W, strain dia2, stronger effect = lower value 1.02 | S. cerevisiae deletion strains, locus YOR083W, strain WHI5, stronger effect = lower value 1.02 | S. cerevisiae deletion strains, locus YOR106W, strain vam3, stronger effect = lower value 1.03 | S. cerevisiae deletion strains, locus YOR136W, strain idh2, stronger effect = lower value 0.994 | S. cerevisiae deletion strains, locus YOR144C, strain elg1, stronger effect = lower value 0.995 | S. cerevisiae deletion strains, locus YOR184W, strain ser1, stronger effect = lower value 0.998 | S. cerevisiae deletion strains, locus YOR231W, strain MKK1, stronger effect = lower value 1.03 | S. cerevisiae deletion strains, locus YOR265W, strain rbl2, stronger effect = lower value 1.01 | S. cerevisiae deletion strains, locus YOR270C, strain vph1, stronger effect = lower value 1.04 | S. cerevisiae deletion strains, locus YOR290C, strain snf2, stronger effect = lower value 1.01 | S. cerevisiae deletion strains, locus YOR316C, strain cot1, stronger effect = lower value 1.01 | S. cerevisiae deletion strains, locus YPL051W, strain arl3, stronger effect = lower value 1.02 | S. cerevisiae deletion strains, locus YPL078C, strain atp4, stronger effect = lower value 1.01 | S. cerevisiae deletion strains, locus YPL106C, strain sse1, stronger effect = lower value 1.05 | S. cerevisiae deletion strains, locus YPL240C, strain hsp82, stronger effect = lower value 1.01 | S. cerevisiae deletion strains, locus YPL241C, strain CIN2, stronger effect = lower value 1.01 | S. cerevisiae deletion strains, locus YPL256C, strain CLN2, stronger effect = lower value 1.02 | S. cerevisiae deletion strains, locus YPR119W, strain clb2, stronger effect = lower value 1.01 | S. cerevisiae deletion strains, locus YPR141C, strain kar3, stronger effect = lower value 0.998 | S. cerevisiae deletion strains, locus YPR163C, strain tif3, stronger effect = lower value 0.999 | S. cerevisiae deletion strains, locus YPR167C, strain met16, stronger effect = lower value 1 | S. cerevisiae deletion strains, strain wtn01, stronger effect = lower value 0.999 | S. cerevisiae strains, strain wild type, stronger effect = lower value 1.01
